Measurements as given in PubChem BioAssay.
Records with an inconclusive call do not appear. Calls of active or inactive are those of the source.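 Rule for the calls, unless noted: active = differentiation response of at least 50%, scaled between solvent and reference control, from cells with both markers; inactive = the rest.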

What was measured:
[1] = rapamycin-like changes in RPL19A-GFP expression – cell-based, S. cerevisiae, multiplex flow cytometry, primary screen (AID 1862; in the data active = percent of DMSO control GFP below about 86%;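 note: lower values mimic rapamycin by blocking the RPL19A rise seen in DMSO cells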); conditions: S. cerevisiae RPL19A-GFP strain, flow cytometry fluorescence, 3 h; at 10 µM; stronger effect = lower value
[2] = TOR pathway RTG branch CIT2 reporter changes – S. cerevisiae, GFP fusion, multiplex flow cytometry, primary screen (AID 1870;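 active = percent response above a set limit, the screen-wide mean plus 3 SD, cut at about 130% in these data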;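 note: barcoded CIT2-GFP strain pooled with four other GFP strains with rapamycin as positive control; median GFP fluorescence per well over plate mean of DMSO wells so 100% = DMSO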); conditions: S. cerevisiae CIT2-GFP expression, 3 h, at 10 µM, stronger effect = higher value
[3] = TOR pathway LAP4-GFP level changes – S. cerevisiae, multiplex flow cytometry, primary screen (AID 1873;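 active = GFP signal, as percent of the solvent control, above the screen mean plus 3 SD, about 149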); conditions: S. cerevisiae LAP4-GFP expression, 3 h, at 10 µM, stronger effect = higher value
[4] = yeast AGP1-GFP level changes, GLN3 branch – cell-based, multiplex flow cytometry, S. cerevisiae, primary screen (AID 1887;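 active = GFP signal above the screen-wide mean plus 3 SD, that is over about 124.5% of the solvent control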;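 note: AGP1-GFP fusion strain of S. cerevisiae within a five-strain barcoded multiplex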); conditions: 3 h, at 10 µM, stronger effect = higher value
[5] = reduced mouse 2C T cell binding to pMHC/ICAM-1 vesicles – MLPCN validation set, flow cytometry, LFA-1/ICAM-1 modulator project, pilot screen (AID 2523;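 active = response below a set limit, under 55% cells CD8-positive and vesicle-bound, and CD8 cells' 90th-percentile brightness under 279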;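 for vesicle binding response: mean PE anti-B7-1 fluorescence of CD8+ cells relative to row control; 100% = QL9-loaded vesicles with DMSO vehicle in the same plate row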); conditions: 2C mouse CD8+ T cells, at 7 µM, stronger effect = lower value; double positive events: measured here: CD8+/vesicle+ event percentage
[6] = biological target: Integrin beta-1 (Homo sapiens) + Integrin alpha-4 (Homo sapiens) (UniProt P13612+P05556); experiment: alpha4beta1 integrin LIBS antibody binding reduction – U937 cells, HUTS-21 mAb, flow cytometry, validation set, VLA-4 allosteric modulator project, pilot screen (AID 2674;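 active = inhibition above 50%, about 3 SD of the validation set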;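 note: antibody binding induced by the VLA-4 ligand LDV present at three times its Kd; 0% = LDV ligand with antibody and no compound and 100% = antibody without LDV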); conditions: HUTS-21 LIBS mAb binding, at 6.7 µM, stronger effect = higher value, binding induced by LDV ligand
[7] = calorie-restriction mimetic ROS inhibitors, yeast – validation compound set, pilot screen (AID 2706;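 active = superoxide response below 65% of plate, a cut near 3 SD across the whole screen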;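 note: yeast exposed to compound for one week at 30 degrees C before staining; 100% = mean of all compound wells on the same plate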); conditions: S. cerevisiae aging, superoxide DHE fluorescence; at 10 µM, stronger effect = lower value
[8] = biological target: Beta-adrenergic receptor kinase 1 (Homo sapiens) (UniProt P25098); experiment: GRK2 binders displacing RNA aptamer, biochemical, validation, human GRK2, bead flow cytometry (AID 488806;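 active = aptamer binding inhibition above 30%, about 3 SD of noise from non-fluorescent compounds; inactive = inhibition at or below 30%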); conditions: bead-bound GRK2, FAM-aptamer displacement, at 10 µM, stronger effect = higher value
[9] = biological target: Beta-2 adrenergic receptor (Homo sapiens) (UniProt P07550); experiment: agonist-induced loss of surface beta2AR – cell-based, FAP fluorogen, flow cytometry, validation set, pilot screen (AID 504459;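 active = percent response above 42, roughly 3 SD of non-fluorescent test compounds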;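 note: agonist-driven loss of surface beta2AR via internalization measured by FAP dye flow cytometry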); conditions: Am2.2-beta2AR cells, at 10 µM, stronger effect = higher value
[10] = biological target: AP-2 complex subunit beta (Homo sapiens) (UniProt P63010); experiment: beta-arrestin/AP2 interaction blockers – biochemical, validation set, GST-AP2 beads, flow cytometry, pilot screen (AID 504541;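 active = inhibition above 54%, about 3 SD of non-fluorescent compounds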;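 note: AP2 carries R879A mutation and is captured from E. coli lysate; bead-bound FITC arrestin peptide fluorescence measuring arrestin peptide binding to AP2; 0% = DMSO wells and 100% = excess unlabeled arrestin peptide control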); conditions: FITC arrestin peptide, at 10 µM, stronger effect = higher value, AP2 beta2 appendage fragment, R879A mutant
[11] = cytosolic pH regulators acting via V-ATPase – S. cerevisiae, pHLuorin, HTS validation (AID 504600; in the data active = response above about 15%;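 note: plate controls were DMSO for no effect and reference compound for full effect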); conditions: V-ATPase proton transport, at 10 µM, stronger effect = higher value
[12] = tested on: anti-desmoglein-3 scFv antibody binding to human DSG3; experiment: blockers of pathogenic pemphigus antibody–desmoglein-3 binding – biochemical, validation compound set, bead-based, flow cytometry, pilot screen (AID 588368;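 active = binding below the plate cutoff, the plate median minus 3 SD, with a reading above zero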;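 note: signal is the median channel fluorescence of bead-bound GFP antibody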); conditions: Protein G beads, DSG3-Fc, scFv-GFP binding, at 10 µM, stronger effect = lower value
[13] = Nile Red efflux blockade in pump-expressing yeast – validation compound set, multiplex, phenotypic, pilot screen (AID 588506;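 active = efflux inhibition above 0.42, the validation set average plus 4 SD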;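 note: Nile Red retained in cells so higher fluorescence means more efflux inhibition; 0 = negative control wells and 1 = enniatin B 25 µM full block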); conditions: S. cerevisiae pump-expressing triplex, Nile Red efflux flow cytometry; at 10 µM; stronger effect = higher value; the pumps come from Candida albicans
[14] = biological target: ATP-binding cassette sub-family B member 6 (Homo sapiens) (UniProt Q9NP58); experiment: blockers of ABCB6-driven porphyrin uptake – K562-ABCB6 cells, flow cytometry, validation set, pilot screen (AID 588550;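 active = inhibition above the screen-wide mean plus 3 SD, about 51%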;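 note: 0% = DMSO wells and 100% = benzethonium chloride 70 µM positive control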); conditions: K562-ABCB6 porphyrin accumulation, 1 h, at 10 µM, stronger effect = higher value
[15] = AML differentiation inducers, ER-HoxA9 marrow cells – cell-based, GFP/MAC1 double positive, flow cytometry, validation set, primary screen (AID 588685); conditions: stronger effect = higher value, normalized: vehicle 0, fulvestrant 100;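 note: compound exposure lasts four days before antibody staining and flow analysis; 0% = DMSO wells and 100% = 5 µM fulvestrant positive control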
[16] = TOR pathway GLN3 branch reporter MEP2-GFP changes – S. cerevisiae, multiplex flow cytometry, primary screen (AID 1867;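 active = GFP response, as percent of the DMSO control, above the screen-wide mean plus 3 SD, about 139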;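 note: median GFP channel fluorescence of barcode-gated MEP2-GFP cells measured by flow cytometry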); conditions: S. cerevisiae MEP2-GFP strain, 3 h, at 10 µM, stronger effect = higher value, 100% means same as DMSO wells

AP-2 complex subunit beta (Homo sapiens), sequence (P63010 whole entry, looked up, the tested form may be a part, one chain of several): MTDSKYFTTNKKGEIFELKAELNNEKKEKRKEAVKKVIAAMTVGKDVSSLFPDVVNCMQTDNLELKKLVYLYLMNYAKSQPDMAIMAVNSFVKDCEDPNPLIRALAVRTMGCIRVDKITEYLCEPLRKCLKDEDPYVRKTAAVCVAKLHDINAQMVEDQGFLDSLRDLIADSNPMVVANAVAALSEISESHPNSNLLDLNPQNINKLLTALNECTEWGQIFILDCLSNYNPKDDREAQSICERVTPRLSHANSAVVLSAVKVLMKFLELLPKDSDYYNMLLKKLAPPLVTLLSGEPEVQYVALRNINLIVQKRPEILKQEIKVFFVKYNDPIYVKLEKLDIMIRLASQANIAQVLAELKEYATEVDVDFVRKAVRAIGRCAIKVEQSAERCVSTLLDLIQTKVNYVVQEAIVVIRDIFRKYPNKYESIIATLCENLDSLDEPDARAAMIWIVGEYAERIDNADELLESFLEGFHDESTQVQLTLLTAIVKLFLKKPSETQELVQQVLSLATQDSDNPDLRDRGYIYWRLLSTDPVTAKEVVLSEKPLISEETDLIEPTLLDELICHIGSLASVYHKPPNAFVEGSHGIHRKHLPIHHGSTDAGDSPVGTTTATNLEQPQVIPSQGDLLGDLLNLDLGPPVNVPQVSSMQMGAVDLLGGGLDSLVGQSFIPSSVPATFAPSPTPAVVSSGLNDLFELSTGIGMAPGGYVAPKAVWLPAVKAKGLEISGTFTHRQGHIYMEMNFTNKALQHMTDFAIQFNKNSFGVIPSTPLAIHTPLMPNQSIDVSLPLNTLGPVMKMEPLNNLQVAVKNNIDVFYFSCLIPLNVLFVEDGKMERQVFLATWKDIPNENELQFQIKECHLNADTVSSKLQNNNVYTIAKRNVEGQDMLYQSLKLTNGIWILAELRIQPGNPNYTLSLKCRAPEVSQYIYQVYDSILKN
Beta-2 adrenergic receptor (Homo sapiens), sequence (P07550 whole entry, looked up): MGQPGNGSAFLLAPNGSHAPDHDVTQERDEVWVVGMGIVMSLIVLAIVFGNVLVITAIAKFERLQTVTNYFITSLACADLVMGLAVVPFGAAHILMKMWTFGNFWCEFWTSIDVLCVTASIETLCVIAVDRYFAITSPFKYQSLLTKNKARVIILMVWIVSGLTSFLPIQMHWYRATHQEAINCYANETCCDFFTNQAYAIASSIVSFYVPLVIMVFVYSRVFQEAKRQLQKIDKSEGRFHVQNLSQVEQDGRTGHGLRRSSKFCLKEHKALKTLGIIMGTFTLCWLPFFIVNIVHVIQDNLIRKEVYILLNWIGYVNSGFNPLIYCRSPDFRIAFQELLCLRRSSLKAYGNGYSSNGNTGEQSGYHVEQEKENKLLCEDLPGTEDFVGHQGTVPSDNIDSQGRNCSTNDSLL
Integrin beta-1 (Homo sapiens) + Integrin alpha-4 (Homo sapiens), sequence (P05556 whole entry, looked up): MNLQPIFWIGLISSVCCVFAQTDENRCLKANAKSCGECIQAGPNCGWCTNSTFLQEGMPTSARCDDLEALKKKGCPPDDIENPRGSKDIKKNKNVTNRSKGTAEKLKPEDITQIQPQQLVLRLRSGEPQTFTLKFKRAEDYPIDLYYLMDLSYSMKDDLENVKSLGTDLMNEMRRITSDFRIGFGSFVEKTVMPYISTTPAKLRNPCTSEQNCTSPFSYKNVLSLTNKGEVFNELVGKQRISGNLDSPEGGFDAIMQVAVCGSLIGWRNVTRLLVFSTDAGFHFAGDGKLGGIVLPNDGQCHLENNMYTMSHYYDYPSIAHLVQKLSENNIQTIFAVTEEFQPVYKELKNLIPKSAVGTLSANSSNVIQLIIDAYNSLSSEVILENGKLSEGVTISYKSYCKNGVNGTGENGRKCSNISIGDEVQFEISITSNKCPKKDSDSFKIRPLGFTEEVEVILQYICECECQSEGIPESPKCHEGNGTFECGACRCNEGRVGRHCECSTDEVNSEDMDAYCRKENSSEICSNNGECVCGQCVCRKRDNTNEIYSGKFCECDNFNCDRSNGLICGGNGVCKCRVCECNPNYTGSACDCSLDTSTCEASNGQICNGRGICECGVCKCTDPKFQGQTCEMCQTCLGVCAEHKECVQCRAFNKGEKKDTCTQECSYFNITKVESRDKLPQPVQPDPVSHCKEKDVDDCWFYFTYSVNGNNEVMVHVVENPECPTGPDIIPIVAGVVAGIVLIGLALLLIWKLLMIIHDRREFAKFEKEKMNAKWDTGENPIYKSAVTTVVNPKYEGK
Integrin beta-1 (Homo sapiens) + Integrin alpha-4 (Homo sapiens), sequence (P13612 whole entry, looked up): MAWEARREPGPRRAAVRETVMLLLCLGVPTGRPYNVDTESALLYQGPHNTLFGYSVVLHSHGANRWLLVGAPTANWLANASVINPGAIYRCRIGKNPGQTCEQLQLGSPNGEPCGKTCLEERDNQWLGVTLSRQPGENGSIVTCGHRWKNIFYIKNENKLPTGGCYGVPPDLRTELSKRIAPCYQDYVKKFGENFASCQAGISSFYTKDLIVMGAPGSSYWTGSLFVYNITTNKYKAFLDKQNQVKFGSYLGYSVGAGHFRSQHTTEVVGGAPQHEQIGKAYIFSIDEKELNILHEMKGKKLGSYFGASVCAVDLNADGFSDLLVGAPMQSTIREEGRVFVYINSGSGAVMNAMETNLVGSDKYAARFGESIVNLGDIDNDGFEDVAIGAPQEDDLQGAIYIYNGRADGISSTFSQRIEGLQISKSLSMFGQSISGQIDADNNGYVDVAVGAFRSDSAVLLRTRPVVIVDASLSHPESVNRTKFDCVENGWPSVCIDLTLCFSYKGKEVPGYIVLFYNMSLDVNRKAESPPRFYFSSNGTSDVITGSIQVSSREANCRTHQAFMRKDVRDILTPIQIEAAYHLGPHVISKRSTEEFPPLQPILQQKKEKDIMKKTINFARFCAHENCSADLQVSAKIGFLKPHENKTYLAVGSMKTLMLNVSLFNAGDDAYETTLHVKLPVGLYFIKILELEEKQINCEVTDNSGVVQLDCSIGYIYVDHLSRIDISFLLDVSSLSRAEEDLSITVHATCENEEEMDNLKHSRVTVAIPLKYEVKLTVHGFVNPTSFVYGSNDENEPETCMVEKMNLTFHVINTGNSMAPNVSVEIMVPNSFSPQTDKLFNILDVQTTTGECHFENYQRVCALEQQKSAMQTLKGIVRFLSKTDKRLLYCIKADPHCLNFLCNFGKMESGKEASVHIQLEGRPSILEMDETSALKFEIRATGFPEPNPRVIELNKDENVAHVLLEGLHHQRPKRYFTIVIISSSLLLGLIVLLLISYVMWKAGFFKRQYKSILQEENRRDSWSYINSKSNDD
ATP-binding cassette sub-family B member 6 (Homo sapiens), sequence (Q9NP58 whole entry, looked up): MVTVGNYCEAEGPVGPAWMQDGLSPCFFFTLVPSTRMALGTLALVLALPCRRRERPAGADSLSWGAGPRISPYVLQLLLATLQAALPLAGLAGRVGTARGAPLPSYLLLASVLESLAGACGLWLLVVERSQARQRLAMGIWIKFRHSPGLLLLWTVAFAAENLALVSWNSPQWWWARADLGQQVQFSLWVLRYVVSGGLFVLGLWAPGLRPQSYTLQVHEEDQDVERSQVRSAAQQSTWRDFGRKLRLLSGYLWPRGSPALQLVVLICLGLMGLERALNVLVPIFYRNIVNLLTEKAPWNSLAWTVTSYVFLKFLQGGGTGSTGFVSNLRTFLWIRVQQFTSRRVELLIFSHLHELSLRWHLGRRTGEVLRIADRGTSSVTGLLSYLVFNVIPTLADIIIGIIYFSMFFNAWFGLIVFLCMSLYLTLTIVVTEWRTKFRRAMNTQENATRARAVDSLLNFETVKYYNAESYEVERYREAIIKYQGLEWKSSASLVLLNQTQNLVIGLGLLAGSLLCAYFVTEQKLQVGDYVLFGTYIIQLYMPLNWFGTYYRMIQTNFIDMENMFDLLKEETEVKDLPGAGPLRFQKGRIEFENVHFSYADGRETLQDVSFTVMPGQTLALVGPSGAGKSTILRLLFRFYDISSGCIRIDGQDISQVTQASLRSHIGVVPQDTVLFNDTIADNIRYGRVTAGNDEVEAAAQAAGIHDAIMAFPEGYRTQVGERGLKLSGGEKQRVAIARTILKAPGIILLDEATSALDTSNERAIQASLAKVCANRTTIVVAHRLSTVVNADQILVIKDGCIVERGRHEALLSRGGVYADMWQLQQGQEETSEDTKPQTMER
Beta-adrenergic receptor kinase 1 (Homo sapiens), sequence (P25098 whole entry, looked up): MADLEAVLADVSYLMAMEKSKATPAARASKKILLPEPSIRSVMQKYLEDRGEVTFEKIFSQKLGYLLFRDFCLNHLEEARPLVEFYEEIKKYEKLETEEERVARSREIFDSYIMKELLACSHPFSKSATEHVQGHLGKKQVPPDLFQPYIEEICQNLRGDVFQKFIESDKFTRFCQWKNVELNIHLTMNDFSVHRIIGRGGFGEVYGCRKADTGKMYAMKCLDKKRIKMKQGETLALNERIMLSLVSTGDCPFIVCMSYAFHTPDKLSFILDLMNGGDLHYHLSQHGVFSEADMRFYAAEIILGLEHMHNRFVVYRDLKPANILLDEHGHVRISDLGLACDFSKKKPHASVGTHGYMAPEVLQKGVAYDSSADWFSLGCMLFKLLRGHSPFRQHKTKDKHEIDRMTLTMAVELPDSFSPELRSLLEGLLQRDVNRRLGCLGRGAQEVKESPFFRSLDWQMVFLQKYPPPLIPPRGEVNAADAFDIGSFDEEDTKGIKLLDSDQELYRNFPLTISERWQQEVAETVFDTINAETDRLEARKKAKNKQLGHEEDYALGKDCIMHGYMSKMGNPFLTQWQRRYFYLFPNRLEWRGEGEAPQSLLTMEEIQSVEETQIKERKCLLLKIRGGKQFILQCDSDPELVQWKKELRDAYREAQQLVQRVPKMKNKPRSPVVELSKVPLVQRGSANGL

Compound | percent of DMSO control GFP [1] | percent response of DMSO control [2] | GFP response vs DMSO [3] | GFP response, % of DMSO [4] | double positive events [5] [%] | vesicle binding response [5] | inhibition [6] | superoxide response (% of plate) [7] | aptamer binding inhibition [8] | response [9] | inhibition [10] | response [11] | binding (% of control) [12] | efflux inhibition (fraction of control) [13] | inhibition [14] | differentiation response [15] | GFP response vs DMSO [16]
OCCN(CCO)c1ccc2ccccc2c1 | 96.5% (inactive) | 99.6% (inactive) | 96.5% (inactive) | 98.9% (inactive) | 66.7 | 267% (inactive) | 0.94% (inactive) | 98.1% (inactive) | 2% (inactive) | -2.38% (inactive) | -3.97% (inactive) | 4.81% (inactive) | 103% (inactive) | -0.21 (inactive) | 10% (inactive) | 5.6% (inactive) | –
CCOc1ccc(C(=O)Nc2ccc(N3CCN(C(C)=O)CC3)cc2)cc1[N+](=O)[O-] | 93% (inactive) | 115% (inactive) | 78.7% (inactive) | – | 68.5 | 210% (inactive) | 3.55% (inactive) | 100% (inactive) | 3% (inactive) | -6.75% (inactive) | -0.46% (inactive) | 0.55% (inactive) | 99.4% (inactive) | 0.27 (inactive) | 11% (inactive) | -1.64% (inactive) | 106% (inactive)
CC(=O)OCC1OC(n2ccc(=O)[nH]c2=O)C(O)C1O (stereo not given) | 100% (inactive) | 122% (inactive) | 102% (inactive) | 101% (inactive) | 60.2 | 42.8% (inactive) | -12.9% (inactive) | 97.6% (inactive) | 1% (inactive) | -2% (inactive) | -6.88% (inactive) | -3.65% (inactive) | 97.7% (inactive) | -0.26 (inactive) | 9% (inactive) | -1.71% (inactive) | –
COc1cc(/C=C/C(=O)N2CCCC2)cc(OC)c1OC | 106% (inactive) | 107% (inactive) | 76.9% (inactive) | 100% (inactive) | 61.5 | 29.3% (inactive) | 6.81% (inactive) | 95.8% (inactive) | 5% (inactive) | -5.19% (inactive) | -0.17% (inactive) | 0.86% (inactive) | 95.1% (inactive) | 0.02 (inactive) | -1% (inactive) | 12.9% (inactive) | –
COc1ccc(C(=O)Nc2ccccc2C(=O)NCCCn2ccnc2)cc1 | 91.3% (inactive) | 93.9% (inactive) | 75.4% (inactive) | – | 59.2 | 82.8% (inactive) | 1.61% (inactive) | 101% (inactive) | 5% (inactive) | -7.51% (inactive) | 7.74% (inactive) | -1.7% (inactive) | 104% (inactive) | 0.23 (inactive) | 12% (inactive) | -4.91% (inactive) | 115% (inactive)
